p53 reactivator = mutant p53 re-activation in reporter cells. 0.063% of 320,000 active. H1299 p53-A138V BP100-luciferase reporter, luminescence, 24 h. Potency, µM (top dose mostly 92.2 µM), for the others: top-dose activity change, positive = activation, usual class: activators. AID 504706; further: % of control where 0% means no effect; nearly all actives have a fitted effect of over 45% in size
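H1299 (p53-null), stable ts p53-A138V + BP100-Luc; 1000 cells/well, Opti-MEM/10% FBS; cpd 4 pt, 1:5; 24 h, 37 deg C, 5% CO2; detection reagent 10 min RT; luminescence.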
AT treatment = potential ataxia-telangiectasia treatment | F2112 A-T fibroblasts, KAP-1 phosphorylation AlphaLISA; neocarzinostatin DNA damage 30 min before lysis | Potency, µM (top dose mostly 57.5 µM), for the others: at the highest dose activation, actives largely listed as activators | 0.19% of 320,000 active | AID 485349; further: % of control where 0% means no effect; nearly all actives have a fitted effect of over 45% in size
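hTERT-immortalized A-T patient fibroblasts (F2112), 500 cells/well in OPTI-MEM, 1% FBS, got compounds for 60 min, then NCS for 30 min at 37C. Lysates were then assayed for phospho-KAP-1 by AlphaLISA (anti-pKAP1 donor, anti-KAP1 acceptor beads), 6 hr at 25C.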
ELG1 genotoxic = genotoxicity induction in ELG1-luciferase HEK293T cells; HEK293T ELG1-luciferase reporter, luminescence, 16 h; Potency, µM (doses to about 46 µM), inactives show at the top dose activity change, positive = activation, most hits filed as activators; 1.3% of 330,000 active; further: % of control where 0% means no effect; nearly all actives have a fitted effect of over 60% in size
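After overnight (16 hr) compound treatment at 37 °C, ELG1-luciferase HEK293T cells were lysed with ONE-Glo; luminescence quantified 30 min later at room temperature.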
SW480 rerep = induces DNA re-replication in SW480 colon adenocarcinoma cells; SW480 DNA re-replication, Hoechst DNA content imaging, 48 h; Potency, µM (titrated, usually from 46.1 µM), for inactives: top-dose re-replication activation, actives largely listed as activators; 1.8% of 340,000 active; AID 624297; further: % of control where 0% means no effect; nearly all actives have a fitted effect of over 55% in size
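First, 250 cells per well were seeded. Next, compound or vehicle (23 nL) was pinned in, plates sat 48 hr at 37 C. Finally Hoechst was added for 40 min before fluorescence scanning.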
MCF10A rereplic = induces DNA re-replication in MCF 10a normal breast cells | MCF 10A DNA re-replication, Hoechst nuclear intensity, 48 h | Potency, µM (doses to about 46.1 µM), inactives show at the top dose activity, positive = re-replication, actives largely listed as activators | 2.9% of 350,000 active | AID 624296; further: % of control where 0% means no effect; nearly all actives have a fitted effect of over 50% in size
ELG1 repair inh = blocks ELG1-dependent DNA repair in HEK293T cells | HEK293T ELG1-luciferase reporter, luminescence, 16 h; DNA damage induced by 5-fluorouridine | AID 504467 | 2.3% of 330,000 active | Potency, µM (titrated, usually from 46.1 µM), inactives show at the highest dose activity change, negative = inhibition, hits mostly inhibitors; further: on the % scale 0 is the no-effect control and ±100 the full control effect; nearly all actives have a fitted effect of over 55% in size
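Step one: seed 2,000 cells per well. Step two: pin-transfer compound or DMSO alongside 5-fluorouridine. Step three: incubate 16 hr, 37 °C, 5% CO2. Step four: add ONE-Glo, wait 30 min, read luminescence.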
Starred values were filed as active, the others as inactive; ? = inconclusive; nt = no result shown; [ ] = another dose, or the depositor's remark. Only some compounds are listed: those with a hit (about 7.1% of all), similar ones and a draw of the others. The call rests on the fitted dose curve; in most records, active means well fitted curve in the direction sought with a large enough effect; inconclusive means small, poorly fitted or top-dose-only effect, or another doubt; inactive means no such curve, though single readings can be large; an effect the other way counts as inactive or inconclusive. Potency means the concentration at half of the fitted maximal effect.

SMILES	p53 reactivator	AT treatment	ELG1 genotoxic	SW480 rerep	MCF10A rereplic	ELG1 repair inh
CCOc1ccc(Nc2nc(NCC3CCCO3)c3ccccc3n2)cc1 (stereo unspecified)	8.7%	-4.3%	-6.8%	?	?	7.3µM*
O=C(c1ccccc1)N1CCCCC(Cl)C1=O (stereo unspecified)	2.7%	-11.2%	-0.3%	-49.0%	-0.6%	3.9%
Cc1ccc(C=NNC(=O)c2cc(-c3cccnc3)nc3ccccc23)o1	3.5%	20.1%	-1.2%	7.31µM*	5.17µM*	3.2%
COc1ccc(NC(=O)N(Cc2cc3ccc(OC)cc3[nH]c2=O)CC2CCCO2)cc1 (stereo unspecified)	-2.6%	-0.8%	-4.0%	?	?	10.3µM*
Nc1[nH]nc2nc(N3CCCC3)nc(-c3ccccc3)c12	-2.3%	6.0%	2.8%	-2.6%	8.9%	-1.5%
COc1ccc(OC(=O)C(C)N2C(=O)c3ccccc3C2=O)cc1 (stereo unspecified)	nt	2.8%	-0.4%	-4.9%	-0.3%	-12.4%
O=C(CN1C(=O)CCOc2ccccc21)Nc1ccc(Cl)c(S(=O)(=O)N2CCOCC2)c1	-5.7%	1.0%	-0.8%	-3.7%	2.0%	-16.5%
O=C(Cc1cc(=O)oc2cc(O)ccc12)NC(Cc1ccc(Cl)cc1)C(=O)O (stereo unspecified)	-3.0%	-10.4%	0.0%	24.7%	17.5%	0.8%
O=C(N/N=C/c1ccccn1)c1cc(-c2ccc(Cl)s2)[nH]n1	10.6%	4.3%	-3.0%	21.4%	29.6%	-1.9%
O=S(=O)(/N=C(/Nc1cccc2ccccc12)c1ccc(F)cc1)c1ccccc1	16.4%	-5.9%	-0.2%	5.1%	7.6%	-4.4%
COc1ccc(-c2cc(C(=O)OC(C)C(=O)Nc3c(C)n(C)n(-c4ccccc4)c3=O)c3ccccc3n2)cc1 (stereo unspecified)	0.9%	-0.3%	0.3%	nt	-4.8%	14.6µM*
NC(=O)c1c(NC(=O)c2c(F)cccc2F)sc2c1CCN(Cc1ccccc1)C2	10.0%	14.6%	-6.8%	13.1%	25.9µM*	?
COc1ccc(CN2CCNC(=O)C2CC(=O)N2CCCCO2)cc1OC (stereo unspecified)	0.3%	10.1%	4.7%	-22.9%	-20.2%	0.1%
Cc1cc(=O)[nH]c(N/N=C/c2cccc(Br)c2)n1	nt	6.7%	4.9%	-10.7%	2.3%	?
CC1=CC(C)(C)Nc2ccc(OC(=O)c3cccnc3)cc21	-64.6%	nt	6.8%	3.66µM*	2.59µM*	0.1%
CCOC(=O)CN1C(=O)S/C(=C\c2ccc(-c3ccc(C(=O)O)c(Cl)c3)o2)C1=O	nt	5.1%	-1.7%	0.651µM*	23.1µM*	-8.1%
CC1CCCCN1CCCNC(=O)c1ccc(NC(=O)C2=CSCCO2)cc1 (stereo unspecified)	18.1%	15.2%	7.8%	-18.8%	-1.2%	24.9%
COc1ccc(C(=O)/C=C/Nc2ccc(S(=O)(=O)Nc3cccc(C(C)=O)c3)cc2)cc1	11.1%	-3.4%	-3.9%	-3.0%	11.4%	23.1µM*
Cn1c(N2CCOCC2)c(/C=N/OC(=O)c2ccc(F)cc2)c2ccccc21	-5.0%	35.5µM*	-5.3%	?	27.3%	?
c1cc2c(cc1-c1[nH]ncc1CN1C[C@H]3CC[C@H]1C3)OCO2	-4.3%	1.5%	-0.2%	5.8µM*	17.0%	-8.7%
Nc1nonc1-n1nnc(C(=O)N/N=C/c2ccc(OCc3ccccc3)cc2)c1CN1CCCCC1	?	2.6%	-4.6%	-36.7%	11.1%	?
Cc1nc(C)c(C(=O)NCCC(c2ccccc2)c2ccccc2)o1	-0.7%	4.3%	-12.6%	11.7%	-1.8%	5.8µM*
N/C(=N\OC(=O)c1ccc2c(c1)OCO2)c1ccc(Cl)cc1	?	1.8%	?	?	16.4µM*	?
O=S(=O)(c1ccccc1F)N1CCN(Cc2cc3c(cc2Br)OCCO3)CC1	5.9%	8.9%	-1.8%	-5.8%	?	-29.8%
CC(=O)OC1CC2(C)C(CCC2(O)C(C)=O)C2CCC3C(Cl)C(=O)CCC3(C)C12 (stereo unspecified)	nt	nt	nt	-2.0%	-0.2%	nt
SMILES	p53 reactivator	AT treatment	ELG1 genotoxic	SW480 rerep	MCF10A rereplic	ELG1 repair inh
O=C(NCCNC(=O)c1ccco1)c1ccc(Cl)c(Cl)c1	-4.0%	12.1%	-0.2%	-2.2%	7.0%	?
c1ccc(N2CCN(c3nc(NCc4ccco4)c4ccccc4n3)CC2)cc1	-10.9%	-1.1%	-17.8%	?	?	?
CCC(=O)Nc1ccc(S(=O)(=O)N2CCc3ccccc32)cc1	nt	12.9%	-4.0%	-10.6%	?	-8.9%
COc1cccc(C(=O)N/N=C(\C)c2ccc(NC(=O)Cc3ccccc3)cc2)c1OC	14.6%	-3.0%	?	?	?	?
CSc1ccccc1NC(=O)COC(=O)Cn1cc(C(F)(F)F)ccc1=O	13.7%	-1.3%	-0.8%	2.5%	4.3%	23.4%
CC1CCN(CCCNC(=O)Cn2ncc3c([nH]c4ccccc43)c2=O)CC1	32.2%	1.8%	-0.3%	-3.8%	9.4%	?
O=C(COC(=O)C12CC3CC(CC(C3)C1)C2)Nc1ccc([N+](=O)[O-])cc1Cl	-3.7%	-1.8%	-0.4%	nt	20.6%	20.6µM*
Cc1ccc(C(=O)N/C(=C\c2ccco2)C(=O)N2CCOCC2)cc1C	-6.4%	5.5%	-6.4%	2.1%	0.6%	20.6µM*
Cn1cnc2c(cnn2C)c1=O	nt	nt	nt	-4.7%	1.1%	nt
COc1cc(/C=C2/SC(=S)N(Cc3ccccc3)C2=O)ccc1OS(C)(=O)=O	?	-7.6%	-6.4%	?	-13.1%	-14.8%
COCCCNC(=O)CN1C(=O)/C(=C/c2ccccc2)Sc2ccccc21	-0.7%	39.8µM*	-3.7%	-12.2%	-2.0%	-2.5%
O=C(OCC(=O)N1CCOCC1)c1ccccc1Cc1ccccc1	?	7.7%	13µM*	-0.1%	-0.6%	?
CCN(CC)c1ccc2cc(C(C)=O)c(=O)oc2c1	?	?	?	20.6µM*	10µM*	?
